# Laboratory results as given in PubChem BioAssay AID588397 (National Center for Advancing Translational Sciences (NCATS), 2011).
# Hit rate of the full screen: of about 1,300 compounds, about 1,000 (77%) were called active. Another 7% or so got no clear call; they are omitted. The set was probably picked from earlier hits. Some of the results follow. Values without a mark were called inactive. Calls follow the shape of the dose curve; as a rule, active = well fitted inhibition curve with a large enough effect; inconclusive = small, poorly fitted or top-dose-only effect; inactive = no such curve, though single readings can be large or run the other way.
# Assay: qHTS of small molecules that selectively kill Giardia lamblia: Hit Validation.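 Also: viability measured as ATP content by luminescence so killing lowers signal; nearly all actives have a fitted effect of over 65% in size.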
# Conditions: Giardia lamblia trophozoite viability, dose-response; series mostly up to 38.3 µM; activity change, negative = killing: at the top concentration
# In short: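 Trophozoite viability was measured as ATP-dependent luminescence, read 15-30 min after reagent addition. Before that, parasites at 100 cells/well were exposed to compounds for 48 h, anaerobically, at 37 deg C.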
# % is scaled to controls: 0 for no effect and ±100 for the full control effect; potency is read from the fitted curve at half-maximal effect.
SMILES,Potency,"activity change, negative = killing"
COc1ccc(N(CC(=O)N/N=C/c2cccc(OC)c2OC)S(=O)(=O)c2ccccc2)cc1,–,-8.54%
Cc1cccc(NC(=O)c2ccc([N+](=O)[O-])s2)c1C,3.26 µM (active),–
CCOC(=O)c1cc([N+](=O)[O-])sc1NC(=O)CC,1.03 µM (active),–
Cc1ccc(-c2nnc(NC(=O)c3ccc([N+](=O)[O-])o3)o2)c(C)c1,0.41 µM (active),–
O=C(Cc1c(F)cccc1Cl)Nc1ncc([N+](=O)[O-])s1,0.206 µM (active),–
O=C(COc1cccnc1[N+](=O)[O-])NCc1cccs1,8.18 µM (active),–
Nc1ncnc2c1ncn2C1O[C@H](CO)[C@@H](O)[C@@H]1O (stereo not given in full),0.818 µM (active),–
COc1cccc2sc(N3CCN(C(=O)c4ccc([N+](=O)[O-])o4)CC3)nc12,2.05 µM (active),–
O=C(N/N=C/c1ccc([N+](=O)[O-])o1)C1CC1,1.16 µM (active),–
Cc1ccc(CSc2nc3ccncc3[nH]2)cc1,0.259 µM (active),–
O=C(c1ccc(CSc2nc3ccncc3[nH]2)cc1)N1CCCCCC1,1.16 µM (active),–
Cc1ccc(C(=O)Nc2ncc([N+](=O)[O-])s2)cc1,0.259 µM (active),–
CCCCCCCC(=O)N/N=C/c1ccc([N+](=O)[O-])o1,0.579 µM (active),–
CCn1ncc([N+](=O)[O-])c1C(=O)Nc1nc2cccc(C)c2s1,4.1 µM (active),–
C[C@H]1CN=C(N(C)C)N1CCC1CCCC1,–,2.7%
CC(=O)c1c(COC(=O)c2ccccc2Cl)nc2ccccc2[n+]1[O-],14.5 µM (active),–
O=[N+]([O-])c1ccc(/C=C/C2=NN(c3ccccc3)C(c3ccco3)C2)o1 (stereo not given),0.115 µM (active),–
O=[N+]([O-])c1ccc(-c2nc(C(Cl)Cl)c3ccccc3n2)cc1,1.3 µM (active),–
Cc1ccc(C(=O)Nc2ccc3c(c2)OCCO3)o1,7.29 µM (active),–
Cc1cccc(NC(=O)N2CCN(Cc3ccc4c(c3)OCO4)CC2)c1C,–,-17.8%

SMILES,Potency,"activity change, negative = killing"
O=[N+]([O-])c1cccc2nc3ccccc3c(NCCCn3ccnc3[N+](=O)[O-])c12,1.63 µM (active),–
COc1ccc(-c2ccc([C@H]3[C@@H]4C=CCC[C@@]4(C)C(=O)N3Cc3ccccc3)c(F)c2)cc1OC,–,-4.14%
CC1S/C(=C(\C#N)C(N)=O)N(c2ccc(F)cc2)C1=O (stereo not given),–,1.62%
O=C(Nc1cccnc1)c1ccc([N+](=O)[O-])s1,2.05 µM (active),–
CCCSc1ccc2nc(NC(=O)OC)[nH]c2c1,0.516 µM (active),–
Cc1ccc(OCC(=O)c2cc(C)n(C)c2C)c([N+](=O)[O-])n1,1.45 µM (active),–
O=[N+]([O-])c1nn(-c2ccc(Cl)cc2)n(O)c1=NCc1ccccc1,9.18 µM (active),–
Cc1ccc(S(=O)(=O)CC(=O)Nc2ccc(F)c(F)c2F)cc1,–,1.71%
COc1ccc(-c2cn3ccsc3n2)cc1,9.18 µM (active),–
O=C(COC(=O)c1ccccc1)Nc1ncc([N+](=O)[O-])s1,3.65 µM (active),–
CC12CCC(C(=O)Nc3ncc([N+](=O)[O-])s3)(OC1=O)C2(C)C (stereo not given),0.206 µM (active),–
CCCOc1ccc(CCC(=O)N/N=C/c2ccc([N+](=O)[O-])o2)cc1,0.729 µM (active),–
CC1=C(C(=O)Nc2ccc(CC(=O)NCc3ccc(OC(C)C)cc3)cc2)SCCO1,4.1 µM (active),–
Cc1nnc(N/N=C/c2cccs2)[nH]c1=O,–,0.18%
O=[N+]([O-])c1ccc(/C=N/NC(=S)Nc2ccc(Cl)cc2Cl)s1,3.65 µM (active),–
CCc1ccc(S(=O)(=O)Nc2ccc(-c3ccc4nnc(C)n4n3)cc2)s1,–,-30%
CC1CCc2c(sc(NC(=O)CCCn3cnc([N+](=O)[O-])n3)c2C(N)=O)C1 (stereo not given),4.6 µM (active),–
Cc1cc(NC(=O)c2ccc([N+](=O)[O-])o2)ccc1NC(=O)c1ccco1,0.918 µM (active),–
CC1CCN(c2ccc(-c3ccc(NC(=O)C(F)(F)F)cc3)nn2)CC1,1.83 µM (active),–
COc1ccc(C(=O)Nc2ccc(C)cn2)c(OC)c1,0.579 µM (active),–

SMILES,Potency,"activity change, negative = killing"
Cc1ccc(OCC(=O)c2cc(C)n(Cc3ccco3)c2C)c([N+](=O)[O-])n1,1.16 µM (active),–
Cc1cccc(NC(=O)c2ccc([N+](=O)[O-])o2)c1,0.729 µM (active),–
O=C(Nc1nc2c(F)cccc2s1)c1ccc([N+](=O)[O-])o1,1.03 µM (active),–
O=C(CCCn1cnc([N+](=O)[O-])n1)Nc1ccc(F)c(Cl)c1,3.65 µM (active),–
CC(=O)Nc1ccc(S(=O)(=O)N(CCc2ccccc2)CC(=O)N/N=C/c2ccc(C(=O)O)cc2)cc1,–,-25.4%
CCN1CCN(Cc2ccc(NC(=O)Nc3ccccc3)cc2)CC1,9.18 µM (active),–
O=[N+]([O-])c1nn(-c2ccc3c(c2)OCCO3)n(O)c1=NCCC1=CCCCC1,1.63 µM (active),–
Cn1nc([N+](=O)[O-])nc1Sc1cccc2cccnc12,7.29 µM (active),–
S=c1[nH]nc2ccccn12,–,-16.5%
COc1cccc(/C=C/c2ccc3ccccc3[n+]2C)c1OC,5.79 µM (active),–
O=C(CN(C1CCCCC1)S(=O)(=O)c1ccc(F)cc1)NCC1CCCO1 (stereo not given),1.63 µM (active),–
NS(=O)(=O)c1ccc(Nc2ncccc2[N+](=O)[O-])cc1,0.41 µM (active),–
COc1ccc(OC)c(/C=C/c2ccc3ccccc3n2)c1,–,-32.6%
C/C(=N/NC(=O)C(O)(c1ccccc1)c1ccccc1)c1ccc([N+](=O)[O-])o1,0.365 µM (active),–
CC(=O)c1c(C)oc2c1C(=O)c1ccccc1C2=O,4.6 µM (active),–
Cc1ccc2nc(N/N=C\c3ccc([N+](=O)[O-])o3)nc(-c3ccccc3)c2c1,0.46 µM (active),–
CC1CCN(S(=O)(=O)c2cn(C)c(=O)n(C)c2=O)CC1,–,-33.1%
CN(C)CCCN=c1cc(-c2ccccc2)oc2ccc(Cl)cc12,0.579 µM (active),–
O=C(Nc1ccc(-c2nc3ncccc3o2)cc1)c1ccc([N+](=O)[O-])o1,1.3 µM (active),–
CC(=O)O[C@@H]1[C@@H](OC(C)=O)[C@H](n2ccc3cc([N+](=O)[O-])ccc32)OC[C@@H]1OC(C)=O,0.259 µM (active),–
